Only some compounds are listed: those with a hit (about 9.2% of all), similar ones and a draw of the others.
Rab9 prom act: qHTS Assay for Rab9 Promoter Activators. Huh7 Rab9 promoter-luciferase reporter, luminescence, 24 h. Potency, µM (top dose mostly 9.22 µM), inactives show at the highest dose activation, negative = inhibition, hits mostly activators. 320,000 tested, 2.8% active. AID 485297, 2010; also: % of control where 0% means no effect; nearly all actives have a fitted effect of over 60% in size
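Luminescence read-out: Huh7 cells stably expressing Rab9-luciferase, treated 24 h with compound at 37 °C, then lysed with luciferase reagent for 10 min at ambient before reading.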
SMN2 splice up: qHTS Assay for Enhancers of SMN2 Splice Variant Expression | HEK293 SMN2-luciferase splicing reporter, luminescence, 30-36 h | Potency, µM (titrated, usually from 46.1 µM), inactives show top-dose activity change, positive = activation, usual class: activators | 210,000 tested, 2.8% active; also: % of control where 0% means no effect; nearly all actives have a fitted effect of over 55% in size
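HEK293 cells carry an SMN2 minigene-luciferase reporter in which exon 7 inclusion puts luciferase in frame. Cells were seeded at 2000 cells/well, attached for 10-12 hours, then exposed to compounds for 30-36 hours at 37C before ONE-Glo luminescence.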
ELG1 genotox: qHTS screen for small molecules that induce genotoxicity in human embryonic kidney (HEK293T) cells expressing luciferase-tagged ELG1. Potency, µM (titrated, usually from 46 µM), for inactives: at the top dose activity change, positive = activation, actives largely listed as activators. HEK293T ELG1-luciferase reporter, luminescence, 16 h. 330,000 tested, 1.3% active. AID 504466, 2011; also: % of control where 0% means no effect; nearly all actives have a fitted effect of over 60% in size
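Luminescence read-out: rising ELG1-luciferase signal, reflecting elevated ELG1 protein under genetic stress, flags genotoxic compounds. Cells were treated for 16 hr at 37 °C before ONE-Glo detection.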
NPC1 prom act: qHTS Assay for NPC1 Promoter Activators. Huh7 NPC1 promoter luciferase reporter, 24 h. Potency, µM (top dose mostly 9.22 µM), inactives show at the top dose activation, usual class: activators. 320,000 tested, 2.4% active; also: % of control where 0% means no effect; nearly all actives have a fitted effect of over 60% in size
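NPC1 promoter–luciferase Huh7 cells; 24 h compound; luminescence.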
ELG1 repair inh: qHTS screen for small molecules that inhibit ELG1-dependent DNA repair in human embryonic kidney (HEK293T) cells expressing luciferase-tagged ELG1; HEK293T ELG1-luciferase reporter, luminescence, 16 h; DNA damage induced by 5-fluorouridine; Potency, µM (doses to about 46.1 µM), for the others: at the highest dose activity change, negative = inhibition, most hits filed as inhibitors; 330,000 tested, 2.3% active; AID 504467, 2011; also: % is scaled to controls: 0 for no effect and ±100 for the full control effect; nearly all actives have a fitted effect of over 55% in size
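Step one: seed 2,000 cells per well. Step two: pin-transfer compound or DMSO alongside 5-fluorouridine. Step three: incubate 16 hr, 37 °C, 5% CO2. Step four: add ONE-Glo, wait 30 min, read luminescence.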
FLuc modulator: qHTS profiling assay for firefly luciferase inhibitor/activator using purifed enzyme and Km concentrations of substrates (counterscreen for miR-21 project) | Potency, µM (highest dose often 57.5 µM), without a hit: at the highest dose activity change, negative = inhibition, most hits filed as inhibitors | Luciferin 4-monooxygenase (Photinus pyralis), P08659 | purified FLuc, Km substrates, luminescence inhibition | 360,000 tested, 6.9% active;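 also: plate controls were vehicle for no effect and reference inhibitor for full effect; nearly all actives have a fitted effect of over 55% in size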
Target sequence (P08659 whole entry, looked up): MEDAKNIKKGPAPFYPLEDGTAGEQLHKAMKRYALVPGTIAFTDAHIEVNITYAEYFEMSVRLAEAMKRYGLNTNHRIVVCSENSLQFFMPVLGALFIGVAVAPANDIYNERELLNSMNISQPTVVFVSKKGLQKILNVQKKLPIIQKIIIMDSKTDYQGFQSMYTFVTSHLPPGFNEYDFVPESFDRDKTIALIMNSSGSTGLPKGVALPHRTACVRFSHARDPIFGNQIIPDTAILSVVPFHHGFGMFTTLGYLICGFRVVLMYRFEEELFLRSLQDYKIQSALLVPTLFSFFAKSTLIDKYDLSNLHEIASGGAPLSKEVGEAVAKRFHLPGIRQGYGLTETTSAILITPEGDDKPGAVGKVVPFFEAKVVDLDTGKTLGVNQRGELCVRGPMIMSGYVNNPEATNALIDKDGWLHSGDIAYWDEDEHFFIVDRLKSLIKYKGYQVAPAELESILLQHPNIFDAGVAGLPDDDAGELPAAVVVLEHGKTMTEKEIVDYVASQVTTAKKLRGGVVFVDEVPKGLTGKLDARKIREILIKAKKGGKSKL
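Purified P. pyralis luciferase (10nM final) with 10uM D-luciferin and 10uM ATP (Km levels) in 50mM Tris acetate pH 7.5, 10mM Mg acetate, 0.01% Tween-20, 0.05% BSA; qHTS 6-point titration, ~60 µM downward; luminescence read.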
The depositor's hits bear a star; u = inconclusive; x = not tested or not shown; [ ] = remark or other dose. Calls follow the shape of the dose curve; as a rule, active = well fitted curve in the direction sought with a large enough effect; inconclusive = small, poorly fitted or top-dose-only effect, or another doubt; inactive = no such curve, though single readings can be large; an effect the other way counts as inactive or inconclusive. Potency is read from the fitted curve at half-maximal effect.

SMILES	Rab9 prom act	SMN2 splice up	ELG1 genotox	NPC1 prom act	ELG1 repair inh	FLuc modulator
Fc1ccc(CNc2cc(-c3ccccc3)nc3nncn23)cc1	x	-19%	x	x	x	5%
Oc1oc(-c2ccco2)nc1C=Nc1cccc(Cl)c1	-7%	-16%	-4%	0%	6%	15µM*
COc1ccc2nc(NC(=O)c3cccs3)sc2c1	0.28µM*	x	u	0.32µM*	u	0.67µM*
COC(=O)c1ccc(COc2ccc(C)c(C)c2)o1	1.6µM*	x	u	1.4µM*	u	u
CCOC(=O)C1CCN(C(=O)c2cc3sc(C)cc3n2C)CC1	x	23%	x	x	x	-15%
Cc1ccc(NC(=O)COc2ccc(C(=O)c3ccccc3)cc2)c(O)c1	7%	x	-2%	0%	u	-5%
O=C(NNC(=O)c1ccccn1)c1cccc([N+](=O)[O-])c1	1%	-12%	-4%	-1%	12µM*	-10%
CCOC(=O)c1sc(NC(=O)CSc2nc3cccnc3n2C)nc1C	3%	x	-7%	1%	u	-1%
CC(=O)Nc1cc2ccccc2oc1=O	-11%	-6%	-6%	0%	13%	4%
O=C1[C@H]2[C@H]3C=C[C@@H](C4[C@H]3[C@@H]3C(=O)N(CN5CCSCC5)C(=O)[C@H]43)[C@H]2C(=O)N1CN1CCSCC1 (stereo partly drawn)	x	-19%[9.22 µM]	x	x	x	x
Cc1ccn2c(c1)nc(=O)c1cc(S(=O)(=O)N3CCCCC3)c(Cl)cc12	x	3%	x	x	x	-3%
COc1ccc2c(c1)OCc1c-2oc2cc(OC)ccc12	x	13µM*	x	x	x	x
Cc1ccc2oc(C(=O)Nc3nnc(CC(C)C)s3)c(C)c2c1	20%	x	u	10%	u	-8%
COc1ccc(C)cc1NC(=O)C1CCN(S(=O)(=O)c2cccc3cccnc23)CC1	0%	-15%	-10%	-2%	23µM*	-5%
CC1=C(C(=O)OCc2ccc3c(c2)OCO3)C(c2ccccc2)NC(=O)N1 (stereo not drawn)	2%	-60%	-23%	-2%	2.1µM*	0%
O=C(O)c1ccccc1COc1ccccc1Cl	0%	26%	12%	4%	u	15µM*
CCCCN1CC(c2nc3ccccc3n2CCCCOc2cccc(C)c2C)CC1=O (stereo not drawn)	x	x	x	x	x	-2%
CC(CNC(=O)C1CCN(Cc2cc3ccccc3n2Cc2ccccc2)CC1)c1ccccc1 (stereo not drawn)	x	x	x	x	x	2%
COc1ccc(CNC(=O)c2cc3cccc(OC)c3oc2=N)cc1	5%	x	u	-2%	-1%	-4%
COc1cc(/C=C(\C#N)C(=O)NCCc2ccccc2)cc(OC)c1O	-7%	x	0%	-4%	8%	-15%
O=C(NCC1CC1)c1ccc2c(c1)S(=O)(=O)c1cc(Cl)ccc1C2=O	1%	x	6%	1%	10%	-1%
O=C(NCCc1cn2ccccc2n1)c1cc(COc2ccc3ncccc3c2)on1	-14%	x	-15%	-16%	8.2µM*	u
O=C(c1ccc(Cl)s1)N1CCN(c2nc3ccccc3s2)CC1	2%	-35%	-10%	0%	u	-9%
CC(C)(C)c1ccc(-c2n[nH]c(=S)n2/N=C/c2ccncc2)cc1	25%	19%	2%	12%	0%	11µM*
O=C(O)CSc1ncnc2sc(-c3ccccc3)cc12	13%	2%	-5%	8%	1%	13µM*
